{
  "source": "PubChem BioAssay (NCATS)",
  "note": "Records with an inconclusive call do not appear. Where a call stands in place of a potency, no number is given. Active and inactive are the calls of the source. Calls follow the shape of the dose curve; as a rule, active = well fitted inhibition curve with a large enough effect; inconclusive = small, poorly fitted or top-dose-only effect; inactive = flat fitted curve, though single readings scatter. Potency is read from the fitted curve at half-maximal effect.",
  "data": [
    {"experiment": "BET inhibitor-based combinations targeting novel dependencies in MECOM-rearranged (r) AML: AML-194 cell line (AID 2202237; also: nearly all actives have a fitted effect of over 40% in size)", "conditions": "AML-194 (MECOM-r AML) viability, CellTiter-Glo, 48 h; series mostly up to 46 µM", "from_the_text": "Ecotropic viral insertion site 1 (EVI1) is located on chromosome 3q26.2 as part of the MECOM (MDS and EVI1 complex) locus. Under normal hematopoiesis, EVI1 is a regulator of hematopoietic stem cell maintenance and self-renewal and EVI1 levels decrease as the cells differentiate. In approximately 5-10% of de novo acute myeloid leukemia (AML) EVI1 is aberrantly expressed, including Chromosomal inv(3)(q21;q26.2) or t(3;3)(q21;q26.2) alterations (MECOM-r) that account for about 50% of AML with EVI1 overexpression 31. AMLs with high levels of EVI1 have a poor prognosis and an overall survival time averaging between 10-14 months. EVI1 overexpression confers resistance in leukemia cells, highlighting the need to develop new targeted therapies for EVI1 overexpressing AMLs.\nHere, we performed an unbiased chemical drug screening by evaluating the single agent activity of a collection of 2,480 oncology-focused, approved and investigational drugs (NCATS Mechanism Interrogation Plates, MIPE v5.0) against a panel of seven AML cell lines. These included four MECOM-r cell-lines (AML-191, AML-194, UCSD-AML1 and HNT-34) and three non-MECOM-r AMLs (MV4-11, OCI-AML3 and SET-2). Exploiting the mechanistic redundancy built in the library, we identified target-level sensitivities in MECOM-r AML cells and relative activity as compared to other AML subtypes.\nA collection of 2480 mechanistically annotated dugs (MIPE v5.0) was used to screen four 3q26.2 rearranged AML cell lines and three non-3q26.2 rearranged AML cell lines. This library purposely exploits redundancy by including multiple inhibitors of key onco-targets, while simultaneously encompassing mechanistic diversity, targeting more than 800 distinct mechanisms of action. Briefly, cells were seeded in 5 uL of growth media using a Multidrop Combi dispenser into 1536 well white polystyrene tissue culture treated plates (Corning) at a density of 500cells/well. For each cell-line, for each of the 2480 drugs in MIPE v5.0 library, an 11-point dose curve was generated via a 1536 pin-tool. Plates were incubated for 48 hr at standard incubator conditions, covered by a stainless steel gasketed lid to prevent evaporation. Cell viability was determined by luminescence based, Cell Titer Glo assay (Promega). In detail, 3 uL of Cell Titer Glo were added to each well and plates were incubated at room temperature for 15 min with a stainless-steel lid in place. Luminescence readings were taken using a Viewlux (PerkinElmer) with a 2 s exposure time per plate. Compound dose-response curves were normalized to DMSO and empty well controls on each plate. Quantitative drug activity data from dose-response curves was determined utilizing area Under the Curve (AUC) and Z-transformed AUC (Z-AUC, a mean-centering transformation applied to each individual cell-line screened).", "values": [
      {"smiles": "CN1C(=O)CCS(=O)(=O)C1c1ccc(Cl)cc1", "note": "(stereo not given)", "Potency": "inactive"},
      {"smiles": "O=C(O)C(=O)c1cn(Cc2ccccc2)c2ccc(-c3ccc(OC(F)(F)F)cc3)cc12", "Potency": "inactive"},
      {"smiles": "Cn1c(COP(=O)(NCCBr)NCCBr)cnc1[N+](=O)[O-]", "Potency": "inactive"},
      {"smiles": "C/C(O)=C(\\C#N)C(=O)Nc1cc(Br)ccc1Br", "Potency": "inactive"},
      {"smiles": "C[C@]12CC[C@@H]3c4ccc(OC(=O)N(CCCl)CCCl)cc4CC[C@H]3[C@@H]1CC[C@@H]2OP(=O)(O)O", "Potency": "inactive"},
      {"smiles": "C/C1=C/C[C@@H](/C(C)=C/c2csc(C)n2)OC(=O)C[C@H](O)C(C)(C)C(=O)[C@H](C)[C@@H](O)[C@@H](C)CCC1", "Potency": "93.4 nM (active)"},
      {"smiles": "CCCCCC[C@H]1C(=O)O[C@H](C)[C@H](NC(=O)c2cccc(NC=O)c2O)C(=O)O[C@@H](C)[C@@H]1OC(=O)CC(C)C", "Potency": "inactive"},
      {"smiles": "CC1(C)C(=O)N(c2ccc(C#N)c(C(F)(F)F)c2)C(=S)N1Cc1ccc(-c2cn[nH]n2)cc1", "Potency": "20900 nM (active)"},
      {"smiles": "CC(C)C[C@H](CN)CC(=O)O", "Potency": "inactive"},
      {"smiles": "C/C=C(/C)C(=O)O[C@H]1C(C)=C2[C@H]([C@@H]1OC(=O)CCCCCCC)[C@@](C)(OC(C)=O)C[C@H](OC(=O)CCC)[C@@]1(O)[C@H]2OC(=O)[C@@]1(C)O", "Potency": "2090 nM (active)"},
      {"smiles": "COC12C(COC(N)=O)C3=C(C(=O)C(C)=C(N)C3=O)N1CC1C2N1C", "note": "(stereo not given)", "Potency": "inactive"},
      {"smiles": "C[C@@H]1CC[C@H]2[C@@H](C)C(=O)O[C@@H]3O[C@@]4(C)CC[C@@H]1[C@]32OO4", "Potency": "inactive"},
      {"smiles": "CC1=C2C[C@H]3[C@@H](CC=C4C[C@@H](O)CC[C@@]43C)[C@@H]2CC[C@]12O[C@@H]1C[C@H](C)CN[C@H]1[C@H]2C", "Potency": "inactive"},
      {"smiles": "O=P1(N(CCCl)CCCl)NCCCO1", "note": "(stereo not given)", "Potency": "inactive"},
      {"smiles": "O=C(Oc1ccc([N+](=O)[O-])cc1)N1CCN(Cc2cccc(Oc3ccccc3)c2)CC1", "Potency": "inactive"},
      {"smiles": "N[C@@H](Cc1ccc(N(CCCl)CCCl)cc1)C(=O)O", "Potency": "2950 nM (active)"},
      {"smiles": "C[C@@H]1O[C@@H](O[C@H]2C[C@@H](O)[C@]3(CO)[C@H]4[C@H](O)C[C@]5(C)[C@@H](C6=CC(=O)OC6)CC[C@]5(O)[C@@H]4CC[C@]3(O)C2)[C@H](O)[C@H](O)[C@H]1O", "Potency": "46.8 nM (active)"},
      {"smiles": "C[C@H]1CCC/C=C/C2C[C@H](O)C[C@H]2[C@H](O)/C=C/C(=O)O1", "note": "(stereo not given in full)", "Potency": "372 nM (active)"},
      {"smiles": "CCc1c(C(=O)C(N)=O)c2c(OCC(=O)O)cccc2n1Cc1ccccc1", "Potency": "inactive"},
      {"smiles": "NN=C(N)N", "Potency": "inactive"},
      {"smiles": "Cc1cc(SCc2sc(-c3ccc(C(F)(F)F)c(F)c3)nc2C)ccc1OCC(=O)O", "Potency": "inactive"},
      {"smiles": "C[C@]12Cc3cn[nH]c3C[C@@H]1CC[C@@H]1[C@@H]2CC[C@@]2(C)[C@H]1CC[C@]2(C)O", "Potency": "inactive"},
      {"smiles": "C[C@]12COC(=O)C[C@@H]1CC[C@@H]1[C@@H]2CC[C@@]2(C)[C@H]1CC[C@]2(C)O", "Potency": "inactive"},
      {"smiles": "COc1cccc2c1C(=O)c1c(O)c3c(c(O)c1C2=O)C[C@@](O)(C(=O)CO)CC3OC1CC(N2CCOC(OC)C2)C(O)C(C)O1", "note": "(stereo not given in full)", "Potency": "4.2 nM (active)"},
      {"smiles": "Cc1ccccc1-n1c(Cn2cnc3c(N)ncnc32)nc2cccc(C)c2c1=O", "Potency": "inactive"},
      {"smiles": "CN[C@@H]1C[C@H]2O[C@@](C)([C@@H]1OC)n1c3ccccc3c3c4c(c5c6ccccc6n2c5c31)C(=O)NC4", "Potency": "33.2 nM (active)"},
      {"smiles": "COc1cc2cc(c1Cl)N(C)C(=O)C[C@H](OC(=O)C(C)C)[C@]1(C)O[C@@H]1[C@H](C)[C@@H]1C[C@@](O)(NC(=O)O1)[C@H](OC)/C=C/C=C(\\C)C2", "Potency": "inactive"},
      {"smiles": "CCOC(=O)Nc1ccc(NCc2ccc(F)cc2)cc1N", "Potency": "inactive"},
      {"smiles": "CC(C)(O)/C=C\\C(=O)[C@](C)(O)[C@H]1[C@H](O)C[C@]2(C)[C@@H]3CC=C4[C@@H](C=C(O)C(=O)C4(C)C)[C@]3(C)C(=O)C[C@@]12C", "Potency": "417 nM (active)"},
      {"smiles": "O=c1[nH]c2ccc(Cl)cc2c(N[C@@H]2CN3CCC2CC3)c1-c1nc2ccccc2[nH]1", "Potency": "332 nM (active)"},
      {"smiles": "CN(C)[C@@H]1C(=O)C(C(N)=O)=C(O)[C@@]2(O)C(=O)C3=C(O)c4c(O)cccc4[C@@](C)(O)[C@H]3C[C@@H]12", "Potency": "inactive"},
      {"smiles": "C#C[C@]1(O)C=C[C@H]2[C@@H]3CCC4=CC(=O)CC[C@@H]4[C@H]3CC[C@@]21CC", "Potency": "inactive"},
      {"smiles": "Cn1c(CCCC(=O)O)nc2cc(N(CCCl)CCCl)ccc21", "Potency": "20900 nM (active)"},
      {"smiles": "CC(=O)O[C@@]12CO[C@@H]1C[C@H](O)[C@@]1(C)C(=O)[C@H](O)C3=C(C)[C@@H](O)C[C@@](O)([C@@H](OC(=O)c4ccccc4)[C@H]21)C3(C)C", "Potency": "23500 nM (active)"},
      {"smiles": "O=C(O)c1nn(Cc2ccc(Cl)cc2Cl)c2ccccc12", "Potency": "inactive"},
      {"smiles": "COc1cc(C(=O)N2CC[C@@H](O)[C@@H](N)C2)cc2nc(-c3cc4ccccc4n3CC3CC3)n(C)c12", "Potency": "inactive"},
      {"smiles": "CC(C)c1cccc(C(C)C)c1O", "Potency": "inactive"},
      {"smiles": "C/C=C(\\C)C(=O)N[C@@H](c1ccccc1)[C@@H](O)C(=O)O[C@H]1C[C@@]2(O)[C@@H](OC(=O)c3ccccc3)[C@@H]3[C@]4(OC(C)=O)CO[C@@H]4C[C@H](O)[C@@]3(C)C(=O)[C@H](OC(C)=O)C(=C1C)C2(C)C", "Potency": "74.2 nM (active)"},
      {"smiles": "C[C@]12CC[C@H]3[C@@H](CCC4=CC(=O)CC[C@@]43C)[C@H]1CC[C@H]2OC(=O)CCC1CCCC1", "Potency": "inactive"},
      {"smiles": "Cc1[nH]ncc1-c1cc2nc([C@@H]3CC4CCN3CC4)[nH]c(=O)c2s1", "Potency": "9340 nM (active)"}
    ]}
  ]
}
